# HCV inhibitor: inhibitors of hepatitis C virus infection | AID 651820 | Potency, µM (highest dose often 41.8 µM), inactives show top-dose activity change, negative = inhibition, hits mostly inhibitors | actives 3.4% (n = 340,000) | Huh7.5.1 HCVcc-Cre infection, luciferase reporter, 44 h; note: potency is the fitted concentration of half-maximal effect
#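 Cells (1,000/well) were plated 4 h before compound, then infected with HCVcc-Cre virus (~0.5 moi). After 44 h further culture, infection was read as luciferase luminescence following a 15 min substrate incubation at room temperature.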
# HCMV inh: inhibitors of human cytomegalovirus; HFF cells, HCMV-luciferase reporter, 72 h; active compounds read low; activity change, negative = inhibition, % at 57.5 µM; AID 1259415; actives 4.5% (n = 410,000); in the data active = activity change below about -60%; inconclusive = no clear call, values can overlap the other calls; inactive = above about -39%
#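 After 16 h attachment at 37C, HFF cells received test compound and HCMV-luciferase (1 PFU/cell); reporter luminescence read 72 h later, data normalized against buffer-only and known inhibitor Salinomycin.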
# Pf growth 96h: P. falciparum growth inhibition at 96 hour, primary screen for plastid delayed-death inhibitors; P. falciparum luciferase reporter growth, 96 h; Potency, µM (series often up to 28.7 µM), inactives show top-dose activity change, negative = inhibition, most hits filed as inhibitors; actives 6.9% (n = 320,000); AID 504834; note: potency is the fitted concentration of half-maximal effect
#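 Readout is luminescence from an integrated firefly luciferase in P. falciparum. Red cells, 2% hematocrit and 0.05% parasitemia final, were cultured with compound through two parasite generations (96 hours) at 37 C, 5% CO2.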
# Pf growth 48h: inhibits P. falciparum growth in the first generation, 48 h; Potency, µM (doses to about 28.7 µM), for inactives: at the top dose activity change, negative = inhibition, most hits filed as inhibitors; P. falciparum luciferase growth in erythrocytes, 48 h; actives 5.9% (n = 310,000); note: potency is the fitted concentration of half-maximal effect
#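 Luciferase-expressing P. falciparum in infected erythrocytes (2% hematocrit, 0.1% parasitemia final) in RPMI 1640/0.5% Albumax were exposed to compound for 48 hours at 37 C, 5% CO2; growth read as luminescence.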
# Active calls of the source: *; ? = inconclusive; nt = not tested or not shown; [ ] = remark or other dose. Shown are actives, neighbours in structure and some others; about 13% of the full set was active somewhere. Unless noted, calls come from the whole dose curve; as a rule, active = well fitted inhibition curve with a large enough effect; inconclusive = small, poorly fitted or top-dose-only effect, or another doubt; inactive = no such curve, though single readings can be large or run the other way. % is set by controls: 0 for no effect and ±100 for the full control effect.
SMILES,HCV inhibitor,HCMV inh,Pf growth 96h,Pf growth 48h
CN(C)c1ccc(C(=O)/C=C/c2cccnc2)cc1,-3%,-67*,8%,-2%
CCCC(=O)NCC(c1ccc2c(c1)OCO2)N1CCN(c2ccccc2)CC1 (centres undefined),nt,9,nt,nt
O=C(c1ccccc1)N1CCc2cc(CNS(=O)(=O)c3ccccc3Cl)ccc21,nt,-78*,nt,nt
CN(C(=O)CC1C(=O)NCCN1CC(c1ccccc1)c1ccccc1)C(C1CC1)C1CC1 (centres undefined),8%,-39,?,?
Cc1cc(C)n(/C(=C\N(C)C)C(=O)c2ccc(Cl)cc2)n1,13%,-61*,16%,?
COc1cc2c(cc1OC)C(C(=O)N(C)Cc1ccccc1)C(c1cccnc1)N(C)C2=O (centres undefined),4%,-1,3.7µM*,8%
O=C(CCCN1C(=O)/C(=C/c2ccc(F)cc2)SC1=S)NCCCn1ccnc1,-3%,-67*,9.3µM*,?
CC(C)CC(NC(=O)OC(C)(C)C)c1cn([C@@H](CCCCNC(=O)OC(C)(C)C)C(=O)N2CCN(C(=O)OC(C)(C)C)CC2)nn1 (some centres undefined),-10%,37,3.7µM*,?
Nc1c(C(=O)CSc2nnc(COc3ccc(Cl)cc3)o2)c(=O)[nH]c(=O)n1C1CC1,-1%,-6,10µM*,?
COc1ccc(CCNC(=O)CN(c2cc(C(F)(F)F)ccc2Cl)S(C)(=O)=O)cc1,nt,12,nt,nt
O=C(Nc1sc2c(c1C(=O)NCC1CCCO1)CCC2)c1cc(=O)c2cc(Cl)ccc2o1 (centres undefined),nt,-10,nt,nt
CC1(C)CC(=O)C=C(/C=C/c2ccccc2)C1,19%,-30,2.1µM*,?
CC(=O)c1cccc(NC(=O)N2CCCC2C(=O)NCc2ccccc2)c1 (centres undefined),13%,28,30%,14%
COc1ccc2c(c1)OC[C@H]1[C@H]2N2C(=O)CN(Cc3ccc(C)cc3)C(=O)[C@@]2(C)[C@H]1c1ccccc1,11µM*,-12,?,?
CCn1nc(-c2ccccc2)c(-c2ccccc2)c(C(=O)Nc2ccccc2C(N)=O)c1=O,nt,23,nt,nt
Cc1cc(C)c(NC(=O)c2ccc(CN3CCc4ccccc4C3)cc2)c(C)c1,8.9µM*,-34,7.4µM*,nt
CCOC(=O)Cc1csc(NC(=O)/C=C/c2ccc(Br)o2)n1,?,?,?,77%
Cc1ccc(C2(c3noc(CN4CCOCC4)n3)CCCC2)cc1,20%,-22,?,9%
Cc1ccc(C)c(-n2c(CNC(=O)c3ccco3)nnc2SCC(=O)N2CCc3ccccc32)c1,16%,9,13µM*,8%
Cc1ccc(NC(=O)Cn2nc(C)n3cccc3c2=O)c(C)c1,nt,-24,nt,nt
CCOc1ccccc1Nc1nc(-c2sc(NC(=O)c3ccc([N+](=O)[O-])cc3)nc2C)cs1,nt,nt,?,3.3µM*
CCOc1cc(/C=N/NC(N)=S)cc(Br)c1OCc1ccccc1C,11µM*,nt,nt,13µM*
Cc1nc2ccccc2c(=O)n1N(c1ccccc1)c1ccccc1,?,-68*,4%,?
COC(=O)C1=C(c2ccc3ccccc3c2)C[C@@H]2CC[C@H]1N2C(=O)NCc1ccc(F)cc1,?,-21,?,8.3µM*
Cc1ccc(CN(C)C(=O)c2ccccc2Sc2ccccc2C#N)cc1,?,0,?,8%
SMILES,HCV inhibitor,HCMV inh,Pf growth 96h,Pf growth 48h
CCc1cc2c(N3CCN(c4ccccc4)CC3)ncnc2s1,8.9µM*,-70*,-3%,-1%
Cc1cccc(CSCCNC(=O)CN(c2ccccc2)S(=O)(=O)N(C)C)c1,nt,6,nt,nt
Cc1ccc(CNc2oc(-c3ccc(COc4ccc(C)cc4)o3)nc2C#N)cc1,nt,-6,nt,nt
Cc1nn(-c2ccccc2)c(C)c1/C=N/NC(=O)c1cc(C23CC4CC(CC(C4)C2)C3)[nH]n1,10µM*,2,2.1µM*,3.3µM*
CCN(CC)c1ccc(/C=N/NC(=O)c2ccco2)c(O)c1,?,-103*,-86%,?
O=C(C[C@@H]1C/C=C\C[C@H](Cc2ccc(F)cc2)C(=O)OCCNC1=O)N[C@H](CO)Cc1ccccc1,10%,-10,nt,nt
O=C(O)c1ccc(CSCc2ccccc2)o1,nt,-85*,nt,nt
O=C(CCCNS(=O)(=O)c1cccc2nsnc12)NCc1ccc(Cl)cc1,-11%,-13,287%,?
CC(=O)c1ccc(NC(=O)Cn2cc3c(n2)CCCC3)cc1,nt,-5,nt,nt
O=C1C(Cl)=C(NCc2ccco2)C(=O)c2ccccc21,8.9µM*,-86*,nt,nt
CCOc1ccc(-c2cc(C(=O)NCc3ccccc3Cl)c3ccccc3n2)cc1,nt,1,nt,nt
O=C(Cn1c(=O)c2sccc2n(Cc2cccc([N+](=O)[O-])c2)c1=O)NCCc1ccccc1,?,-1,?,?
Cc1cn2c(=O)c(S(=O)(=O)N3CCN(c4cc(Cl)ccc4C)CC3)c(C)nc2s1,nt,-2,nt,nt
COC(=O)c1c(NC(=O)CN2CCN(c3ccccc3OC)CC2)c2c(C)cccc2n1C,nt,38,-18%,nt
O=C(CCNS(=O)(=O)c1ccc(Cl)cc1)N1CCN(Cc2ccccc2)CC1,-13%,-6,88%,0%
Cc1nc(C)c(-c2ccc(SCC(=O)Nc3cccc(F)c3)nn2)s1,14µM*,?,?,6%
CCc1cc(C(=O)Nc2cnn(Cc3ccccc3C)c2)no1,nt,69,nt,nt
O=S(=O)(c1ccccc1)n1cc(-c2cccc3nccn23)c2ccccc21,nt,44,nt,nt
Cc1nn(CC(=O)NCc2ccc(N(C)C)cc2)c(=O)c2nn(-c3ccccc3)c(C)c12,nt,3,nt,nt
O=C(CSCc1ccc(F)cc1)N1CCc2c([nH]c3ccccc23)C1c1ccccc1 (centres undefined),nt,-5,nt,nt
Nc1nn(-c2ccccc2)nc1C(=O)OCc1ccccc1F,nt,nt,1µM*,17%
COc1cccc(Nc2nc(C(N)Cc3ccc(F)cc3)cs2)n1 (centres undefined),nt,7,nt,nt
Cc1c(C(=O)N2CCC(C)CC2)sc2ncnc(N(C)c3ccccc3)c12,?,-66*,?,?
CC1=C(c2ccc(C(C)C)cc2)S(=O)(=O)N=C1N1CCN(c2ccccc2F)CC1,nt,-62*,nt,nt
COCCNC(=S)N1CCN(c2nc(-c3ccccc3)cs2)CC1,-20%,?,12µM*,3%
O=C(NCC1CCCO1)c1ccc([N+](=O)[O-])s1 (centres undefined),?,-31,?,?
CCC(=O)N1c2ccccc2CC1C(=O)NCc1ccccc1C (centres undefined),nt,2,nt,nt
Cc1cc(C)c(/C=C/c2onc(C)c2S(=O)(=O)N2CCC(C(=O)N3CCN(c4ccccc4)CC3)CC2)c(C)c1,nt,30,nt,nt
